The panel holds about 83,000 compounds, 20% with a hit somewhere; the sample as a whole holds those more often.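 Results are percent growth after 48 hours of single-concentration exposure. 100 means growth as in untreated cells, lower positive values show inhibition; negative values down to -100 show cell death.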 A number with no mark means an inactive call. Activity calls are given as the source filed them. Rule for the calls: active = growth percent below 10; inactive = the rest.

Among the test systems are HCT-15 colon; HT29 colon; SNB-75 CNS; SNB-19 CNS; U251 CNS; PC-3 prostate; UACC-62 melanoma; LOX IMVI melanoma; SK-MEL-28 melanoma; SK-MEL-2 melanoma; EKVX NSCLC; SN12C renal; UO-31 renal; TK-10 renal; ACHN renal; CAKI-1 renal; A498 renal; CCRF-CEM leukemia; MOLT-4 leukemia; SK-MEL-5 melanoma.
Common to all, as to assay: NCI-60 one-dose screen, 48 h (100 = growth as untreated, 0 = no growth, -100 = all killed)
Conditions in all cases: 10 µM unless noted

Turning to `Cc1nn(-c2ccccc2)c(/N=C/N(C)C)c1/C=C/C(=O)c1ccc(Cl)cc1`, the growth with HCT-15 colon is 62.7%; in the assay on HT29 colon, 95.4%; in the assay with SNB-75 CNS it was 91.6%; in the assay with SNB-19 CNS, 100%; in the assay on U251 CNS it was 95.1%; with PC-3 prostate, 85.9%. The growth was 88.3% with UACC-62 melanoma; 49% in the assay with LOX IMVI melanoma; 89.6% in the assay on SK-MEL-28 melanoma; 99.4% with SK-MEL-2 melanoma; 77.4% in the assay with EKVX NSCLC; 82.5% with SN12C renal. The growth is 78.1% with UO-31 renal; 104% with TK-10 renal; 102% with ACHN renal; 50.4% in the assay on CAKI-1 renal; 92.6% with A498 renal; 66.6% with CCRF-CEM leukemia. Further, in the assay on MOLT-4 leukemia, the growth is 60.9%.
As for `O=C1Nc2ccc(F)cc2/C1=C\c1nc(-c2ccccc2F)n2ccccc12`, the growth was 26.3% with HCT-15 colon; 13.8% in the assay on HT29 colon; 95.8% in the assay with SNB-75 CNS; 94.3% with SNB-19 CNS; 73.5% in the assay with U251 CNS; 76.3% in the assay on PC-3 prostate. The growth in the assay with UACC-62 melanoma was 94.6%; with LOX IMVI melanoma, 61%; in the assay on SK-MEL-28 melanoma, 130%; with SK-MEL-2 melanoma it was 38.3%; in the assay on EKVX NSCLC, 102%; in the assay with SN12C renal, 87.1%. The growth is 77.6% in the assay on UO-31 renal; 97.5% with TK-10 renal; 8.93% (active) with ACHN renal; 68.4% with CAKI-1 renal; 111% with A498 renal; 70.8% in the assay on CCRF-CEM leukemia.
On to `O=C(CBr)CN1C(=O)c2ccccc2C1=O`, for which the growth is 110% with HCT-15 colon; 99.9% in the assay on HT29 colon; 93.5% in the assay with SNB-75 CNS; 115% with SNB-19 CNS; 101% in the assay on U251 CNS; 102% with PC-3 prostate. Also, the growth was 102% in the assay with UACC-62 melanoma; 94.7% with LOX IMVI melanoma; 101% in the assay on SK-MEL-28 melanoma; 108% in the assay on SK-MEL-2 melanoma; 107% in the assay with EKVX NSCLC; 88.8% in the assay on UO-31 renal. The growth with TK-10 renal was 100%; with ACHN renal, 104%; in the assay on CAKI-1 renal, 98.6%; in the assay on A498 renal, 88.2%; in the assay with CCRF-CEM leukemia, 111%; with MOLT-4 leukemia, 104%.
With `Cc1c(N2CN3C[C@H](C)N4CN(c5c(C)n(C)n(-c6ccccc6)c5=O)CN5C[C@@H](C)N(C2)C3C54)c(=O)n(-c2ccccc2)n1C` (stereo partly specified), the growth is 96.4% with HCT-15 colon; 102% in the assay on HT29 colon; 107% in the assay with SNB-75 CNS; 101% with SNB-19 CNS; 105% in the assay on U251 CNS; 94.2% in the assay with PC-3 prostate. Besides, the growth was 96.7% in the assay with UACC-62 melanoma; 96% in the assay with LOX IMVI melanoma; 101% with SK-MEL-28 melanoma; 101% in the assay with SK-MEL-2 melanoma; 96.1% with EKVX NSCLC; 100% in the assay on SN12C renal. Further, the growth is 77.6% in the assay on UO-31 renal; 110% in the assay with TK-10 renal; 103% in the assay with ACHN renal; 87.5% with CAKI-1 renal; 117% with A498 renal; 102% with CCRF-CEM leukemia. Also, the growth in the assay on MOLT-4 leukemia is -17.9% (active).
Take `CCCCN1C(=O)/C(=c2\sc3n(c2=O)NC2C(N=3)N(CC)C(=O)N2CC)c2ccccc21` (stereo unspecified): the growth is 33.5% in the assay on HCT-15 colon; 16% in the assay with HT29 colon; 11.2% in the assay on SNB-75 CNS; 61.9% in the assay on SNB-19 CNS; 45.1% in the assay on PC-3 prostate; 55% with SK-MEL-5 melanoma. In addition, the growth in the assay with UACC-62 melanoma is 37.4%; with LOX IMVI melanoma it was 47.6%; in the assay with SK-MEL-28 melanoma it was 65.6%; with SK-MEL-2 melanoma, 59.1%; in the assay with EKVX NSCLC, 67.9%; with SN12C renal it was 50.5%. Also, the growth in the assay with UO-31 renal is 40.1%; with TK-10 renal, 83.8%; with ACHN renal, 48.4%; with CAKI-1 renal it was 30.3%; in the assay on A498 renal, 42.3%; in the assay with CCRF-CEM leukemia, 26.1%. Moreover, in the assay with MOLT-4 leukemia, the growth is 43.6%.
In the case of `C=C(CN1CC=CCC1)[C@@H]1CC[C@]2(CO)CC[C@]3(C)[C@H](CC[C@@H]4[C@@]5(C)CC[C@H](O)C(C)(C)[C@@H]5CC[C@]43C)[C@@H]12`, the growth is 92.2% with HCT-15 colon; 55.3% with HT29 colon; 108% in the assay with SNB-75 CNS; 99.8% in the assay on SNB-19 CNS; 77.5% with PC-3 prostate; 96.2% in the assay on SK-MEL-5 melanoma. The growth was 98% with UACC-62 melanoma; 99.8% in the assay with LOX IMVI melanoma; 101% in the assay on SK-MEL-28 melanoma; 110% in the assay on SK-MEL-2 melanoma; 104% in the assay on EKVX NSCLC; 98.1% in the assay on SN12C renal. Also, the growth in the assay on UO-31 renal was 93.7%; with TK-10 renal, 123%; with ACHN renal, 114%; with CAKI-1 renal it was 106%; with A498 renal it was 112%; in the assay on CCRF-CEM leukemia, 91.3%. In addition, the growth in the assay on MOLT-4 leukemia was 86.5%.
For the compound `COc1cc(OC)cc(C2C(C#N)=C(N)Oc3c2ccc2ccc(O)cc32)c1` (stereo unspecified), the growth in the assay with HCT-15 colon was 4.56% (active); with HT29 colon, 7.81% (active); with SNB-75 CNS, 72%; in the assay on SNB-19 CNS, 26.9%; in the assay with U251 CNS, 12.8%; in the assay on SK-MEL-5 melanoma, -45.6% (active). Further, the growth with UACC-62 melanoma was 28.9%; in the assay on LOX IMVI melanoma it was 0.698% (active); in the assay with SK-MEL-28 melanoma, 48.6%; in the assay with SK-MEL-2 melanoma, 21.3%; in the assay on EKVX NSCLC it was 32.9%; in the assay on SN12C renal, 9.97% (active). The growth was 18.7% in the assay on UO-31 renal; 48.3% in the assay with TK-10 renal; 15.8% with ACHN renal; 21.1% with CAKI-1 renal; 32.1% in the assay on A498 renal; 7.39% (active) in the assay with CCRF-CEM leukemia. Moreover, the growth in the assay with MOLT-4 leukemia was 7.26% (active).

For the origin of these results see PubChem BioAssay (NCI).
